Screens as filed in PubChem BioAssay.
Only some compounds are listed: those with a hit (about 3.3% of all), similar ones and a draw of the others.
NS1 inh: blocks influenza NS1 protein function | 0.4% of 270,000 active | Potency, µM (top dose mostly 46.1 µM), for inactives: top-dose activity, positive = more growth; calls by dose curve; further: actives are rising curves; nearly all actives have a fitted effect of over 50% in size
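Read-out: OD600 growth recovery of NS1-expressing budding yeast. Cells grown overnight at 30C in -URA glucose medium, washed, resuspended and diluted 1:100 in 2% galactose assay medium, pH 6.0. Same strain lacking NS1 served as positive control.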
RE007 growth inh: less growth of the S. pombe RE007 Vpr strain | S. pombe RE007 Vpr strain, BacTiter-Glo ATP luminescence, 24 h | Potency, µM (top dose mostly 92.2 µM), for inactives: top-dose activity change, negative = less growth, usual class: inhibitors | 0.21% of 360,000 active | AID 651644; active means well fitted falling curve with a large enough effect; inconclusive means small, poorly fitted or top-dose-only effect; inactive means no such curve, though single readings can be large or run the other way; further: on the % scale 0 is the no-effect control and ±100 the full control effect; nearly all actives have a fitted effect of over 50% in size
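Fission yeast strain RE007, carrying one chromosomally integrated HIV-1 vpr copy, was seeded at OD 0.01 in PMG+AL medium with 23 nL pinned compound. After 24 h at 30 °C and 99% humidity, viability was read by BacTiter-Glo luminescence.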
Sm TGR inh: S. mansoni TGR enzyme inhibition. 3% of 360,000 active. Potency, µM (titrated, usually from 114 µM), for inactives: at the top dose activity change, negative = inhibition, usual class: inhibitors. purified TGR, DTNB reduction, TNB absorbance 405 nm. Q962Y6. AID 485364; further: on the % scale 0 is the no-effect control and ±100 the full control effect; nearly all actives have a fitted effect of over 60% in size
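First, TGR (20 nM dispensed) and NADPH were mixed with compound. Second, a 15 min room-temperature incubation followed. Third, further NADPH and then DTNB were added to start the reaction. Finally, TNB absorbance was monitored kinetically.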
LmPK inh: LmPK (Leishmania mexicana) enzyme inhibition | Q27686 | Potency, µM (highest dose often 57.5 µM), for the others: at the highest dose activity change, negative = inhibition, actives largely listed as inhibitors | AID 1721 | purified LmPK, Kinase-Glo ATP luminescence, 1 h | 0.37% of 290,000 active; further: on the % scale 0 is the no-effect control and ±100 the full control effect
Target sequence (Q27686 whole entry, looked up): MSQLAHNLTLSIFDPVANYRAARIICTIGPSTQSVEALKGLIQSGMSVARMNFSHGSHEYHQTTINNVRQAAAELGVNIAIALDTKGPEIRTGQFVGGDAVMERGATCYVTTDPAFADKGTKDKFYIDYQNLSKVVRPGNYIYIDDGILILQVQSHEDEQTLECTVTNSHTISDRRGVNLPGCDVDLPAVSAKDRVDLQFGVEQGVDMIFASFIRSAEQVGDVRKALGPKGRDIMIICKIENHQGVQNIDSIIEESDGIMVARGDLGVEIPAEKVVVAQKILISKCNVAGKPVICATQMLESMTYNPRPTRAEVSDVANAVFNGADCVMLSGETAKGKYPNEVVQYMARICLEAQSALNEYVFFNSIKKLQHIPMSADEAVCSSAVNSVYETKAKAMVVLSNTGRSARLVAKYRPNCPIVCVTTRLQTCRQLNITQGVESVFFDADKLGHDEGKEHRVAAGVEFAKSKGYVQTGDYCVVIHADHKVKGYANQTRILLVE
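0.1 nM LmPK, 0.5 mM PEP, 0.1 mM ADP; 50 mM imidazole pH 7.2, 7 mM MgCl2, 50 mM KCl; 1 h RT. Kinase-Glo luminescence readout, normalized to no-enzyme (full inhibition) and uninhibited wells.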
TbPYK inhibitor: blocks Trypanosoma brucei pyruvate kinase; TbPYK enzyme, Kinase-Glo Plus ATP luminescence, 45 min; AID 624173; 0.12% of 410,000 active; Potency, µM (series often up to 76.8 µM), for inactives: at the top dose activity, negative = inhibition, hits mostly inhibitors; further: on the % scale 0 is the no-effect control and ±100 the full control effect; nearly all actives have a fitted effect of over 50% in size
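In this concentration-response screen, enzyme-free wells defined baseline while DMSO plates tracked drift. Each reaction combined TbPYK, substrate, compound and 130 uM ADP for 45 min at room temperature. Kinase-Glo Plus luminescence gave the signal.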
SARS PLpro yeast: blocks SARS-CoV papain-like protease in a yeast assay; S. cerevisiae expressing SARS-CoV PLpro, growth rescue; Potency, µM (doses to about 32.9 µM), inactives show at the highest dose activity, positive = growth rescue, actives largely listed as activators; 0.19% of 330,000 active; calls by dose curve; further: 0% is about no effect; nearly all actives have a fitted effect of over 55% in size
* marks the source's active call; other numbers are inactive results. Unless noted, the call rests on the fitted dose curve; in most records, active means well fitted curve in the direction sought with a large enough effect; inconclusive means small, poorly fitted or top-dose-only effect, or another doubt; inactive means no such curve, though single readings can be large; an effect the other way counts as inactive or inconclusive. Potency means the concentration at half of the fitted maximal effect.

How did CC(=O)Nc1ccc2c(c1)/C(=C/c1ccc([N+](C)(C)C)cc1)c1ccccc1-2 do in these assays?
NS1 inh: -8%

Results for CCOC(=O)N1CCN(CCC(=O)c2ccc(Cl)cc2)CC1 ?
NS1 inh: -80%; RE007 growth inh: 32µM*; Sm TGR inh: 0%; LmPK inh: -1%; TbPYK inhibitor: -8%; SARS PLpro yeast: -15%

Results for Cc1ccc(N(C)C(=O)C2CCN(S(=O)(=O)c3c(C)noc3/C=C/c3c(C)cc(C)cc3C)CC2)cc1 ?
Sm TGR inh: 0%; TbPYK inhibitor: 0%

Results for Cc1nc2ccc3nc(NC(=O)c4ccc5c(c4)OCCO5)sc3c2s1 ?
NS1 inh: 8%; RE007 growth inh: -1%; Sm TGR inh: -4%; LmPK inh: -3%; TbPYK inhibitor: -3%; SARS PLpro yeast: -9%

What do the screens show for `Cc1ccc(C2C(C#N)=C(N)SC(N)=C2C#N)o1`?
NS1 inh: -99%; Sm TGR inh: 22µM*; LmPK inh: 6%; SARS PLpro yeast: 7%

How did CC1=Nc2cccc3cccc(c23)N1 do in these assays?
NS1 inh: -4%; RE007 growth inh: -25%; Sm TGR inh: 40µM*; LmPK inh: -1%; TbPYK inhibitor: -10%; SARS PLpro yeast: -8%

How did Cc1cnc(C(=O)Nc2ccccc2-c2ccc(C)o2)cn1 do in these assays?
NS1 inh: -13%; RE007 growth inh: -27%; Sm TGR inh: 20µM*; LmPK inh: -5%; TbPYK inhibitor: -1%; SARS PLpro yeast: 6%

How did CNCC(=O)NC(CCCN=C(N)N)C(=O)NC(C(=O)NC(Cc1ccc(O)cc1)C(=O)NC(C(=O)NC(Cc1cnc[nH]1)C(=O)N1CCCC1C(=O)NC(C)C(=O)O)C(C)C)C(C)C (stereo unspecified) do in these assays?
TbPYK inhibitor: -4%

How did Cc1ccc(S(=O)(=O)c2nc(-c3ccccc3F)oc2N2CCCCC2)cc1 do in these assays?
Sm TGR inh: 45µM*; TbPYK inhibitor: 2%

What do the screens show for `O=C(CCNS(=O)(=O)c1ccc(Cl)cc1)OCC(=O)N1CCN(C(=O)c2ccco2)CC1`?
RE007 growth inh: -4%; Sm TGR inh: -17%; TbPYK inhibitor: -7%; SARS PLpro yeast: -2%

Results for CN(C)c1oc(-c2ccc(OCc3ccccc3)cc2)nc1C#N ?
NS1 inh: -15%; RE007 growth inh: 6%; Sm TGR inh: 100µM*; LmPK inh: 0%; TbPYK inhibitor: -2%; SARS PLpro yeast: -11%

How did Oc1ccc(Cc2ccccc2)c2cccnc12 do in these assays?
RE007 growth inh: inconclusive; TbPYK inhibitor: 3%

What do the screens show for `COc1cccc(CSc2nc3ccncc3[nH]2)c1`?
NS1 inh: 21%; RE007 growth inh: inconclusive; Sm TGR inh: 24%; LmPK inh: 25µM*; TbPYK inhibitor: -5%; SARS PLpro yeast: -1%

What do the screens show for `O=C(COc1ccccc1F)Nc1ccccc1OCc1cc(=O)n2ccccc2n1`?
Sm TGR inh: 0%; TbPYK inhibitor: -2%

Results for COc1ccc2cc3cc(C(=O)N4CCN(c5ccccc5F)CC4)oc3nc2c1 ?
Sm TGR inh: 1%; TbPYK inhibitor: -7%

Results for COc1ccc(C(=O)NC(=S)NNC(=O)c2cnccn2)cc1 ?
NS1 inh: -1%; RE007 growth inh: -4%; Sm TGR inh: -12%; LmPK inh: -1%; TbPYK inhibitor: -19%; SARS PLpro yeast: -26%
